Test results taken from the supplement of paper PMC6089552.
The whole screen tested about 3,200 compounds, of which about 300 (9.4%) showed activity. The sample as a whole holds a higher share of actives than the screen did.

Test system: A673/TR/shEF
Experiment: cell viability (LOESS-normalised, relative to median of negative controls) (log2 ratio); higher = more viable cells (less compound effect), active = hit call of the paper (over 3 MAD below the median)
Details: treatment time: 72 h
Outline: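 Viability of A673/TR/shEF Ewing sarcoma cells was determined by CellTiter-Glo luminescence. The cells, at 1,500 per well in 384-well plates, were grown with or without doxycycline from 24 h before compound addition to switch on EWS-FLI1 shRNA knockdown, then exposed for three days to library compounds at two or more concentrations or to DMSO controls. Signals were LOESS-corrected plate by plate, normalised to the negative-control median and log2-transformed.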

[1] = 0.25 µM, library screen: screen1, EWS-FLI1 expression: high (no doxycycline)
[2] = 0.25 µM, library screen: screen1, EWS-FLI1 expression: low (doxycycline-induced shRNA knockdown)
[3] = 2.5 µM, library screen: screen1, EWS-FLI1 expression: high (no doxycycline)
[4] = 2.5 µM, library screen: screen1, EWS-FLI1 expression: low (doxycycline-induced shRNA knockdown)
[5] = 0.25 µM, library screen: screen2, EWS-FLI1 expression: high (no doxycycline)
[6] = 0.25 µM, library screen: screen2, EWS-FLI1 expression: low (doxycycline-induced shRNA knockdown)
[7] = 2.5 µM, library screen: screen2, EWS-FLI1 expression: high (no doxycycline)
[8] = 2.5 µM, library screen: screen2, EWS-FLI1 expression: low (doxycycline-induced shRNA knockdown)

For `COc1ccc(CN2CCN(Cc3cccc([N+](=O)[O-])c3)CC2)cc1OC`, the “cell viability (log2)” value [1] was 0.0511 (inactive), the “cell viability (log2)” value [2] was 0.032 (inactive) and the “cell viability (log2)” value [3] was 0.111 (inactive). For the same compound, the “cell viability (log2)” value [4] was 0.138 (inactive).

In the case of `COc1ccc2cc3[n+](cc2c1OC)CCc1cc2c(cc1-3)OCO2`, the “cell viability (log2)” value (0.025 µM, library screen: screen2, EWS-FLI1 expression: high (no doxycycline)) is reported as 0.0792 (inactive), the “cell viability (log2)” value (0.025 µM, library screen: screen2, EWS-FLI1 expression: low (doxycycline-induced shRNA knockdown)) is reported as 0.0888 (inactive) and the “cell viability (log2)” value [1] is reported as 0.0876 (inactive). The “cell viability (log2)” value [2] was 0.0916 (inactive), the “cell viability (log2)” value [5] was 0.139 (inactive) and the “cell viability (log2)” value [6] was 0.0365 (inactive). For the same compound, the “cell viability (log2)” value [3] was -0.0264 (inactive), the “cell viability (log2)” value [4] was 0.141 (inactive) and the “cell viability (log2)” value [7] was -0.318 (active). The “cell viability (log2)” value [8] was -0.00212 (inactive), the “cell viability (log2)” value (25 µM, library screen: screen2, EWS-FLI1 expression: high (no doxycycline)) was -1.53 (active) and the “cell viability (log2)” value (25 µM, library screen: screen2, EWS-FLI1 expression: low (doxycycline-induced shRNA knockdown)) was -0.365 (active).

For `COc1cc2c(cc1OC)-c1cc3ccc(OC)c(OC)c3c[n+]1CC2`, the “cell viability (log2)” value [1] was 0.021 (inactive), the “cell viability (log2)” value [2] was 0.0361 (inactive) and the “cell viability (log2)” value [3] was -0.0191 (inactive). For the same compound, the “cell viability (log2)” value [4] was 0.0646 (inactive).

With `COc1ccc2c(=O)c(-c3cc4c(cc3OC)OCO4)coc2c1` the “cell viability (log2)” value [1] was 0.0588 (inactive), the “cell viability (log2)” value [2] was -0.078 (inactive) and the “cell viability (log2)” value [3] was 0.0766 (inactive). The “cell viability (log2)” value [4] was 0.0171 (inactive).

`COC1=CC(=O)C(O)=C/C1=C/C=C/c1ccccc1` was tested, and the “cell viability (log2)” value [1] was 0.0854 (inactive), the “cell viability (log2)” value [2] was 0.141 (inactive) and the “cell viability (log2)” value [3] was 0.097 (inactive). The “cell viability (log2)” value [4] was 0.125 (inactive).

In the case of `N#CC(=C(/N)Sc1ccccc1N)/C(C#N)=C(\N)Sc1ccccc1N`, the “cell viability (log2)” value [5] is reported as 0.102 (inactive), the “cell viability (log2)” value [6] is reported as 0.0572 (inactive) and the “cell viability (log2)” value [7] is reported as -0.0299 (inactive). For the same compound, the “cell viability (log2)” value [8] was -0.0332 (inactive).

`N#CC(=C(N)Sc1ccccc1N)C(C#N)=C(N)Sc1ccccc1N` was tested, and the “cell viability (log2)” value (0.025 µM, library screen: screen1, EWS-FLI1 expression: high (no doxycycline)) was 0.299, the “cell viability (log2)” value (0.025 µM, library screen: screen1, EWS-FLI1 expression: low (doxycycline-induced shRNA knockdown)) was -0.0593 (inactive) and the “cell viability (log2)” value [1] was 0.259 (inactive). For the same compound, the “cell viability (log2)” value [2] was 0.136 (inactive), the “cell viability (log2)” value [3] was -0.31 (active) and the “cell viability (log2)” value [4] was 0.171 (inactive). The “cell viability (log2)” value (25 µM, library screen: screen1, EWS-FLI1 expression: high (no doxycycline)) was -0.459 (active) and the “cell viability (log2)” value (25 µM, library screen: screen1, EWS-FLI1 expression: low (doxycycline-induced shRNA knockdown)) was 0.0799 (inactive).

With `FC(F)(F)c1cc(CO[C@H]2CCCN[C@H]2c2ccccc2)cc(C(F)(F)F)c1` the “cell viability (log2)” value [5] was 0.151 (inactive), the “cell viability (log2)” value [6] was 0.112 (inactive) and the “cell viability (log2)” value [7] was 0.041 (inactive). The “cell viability (log2)” value [8] was 0.077 (inactive).

For `CC(=O)O.CC(=O)O.[Cd]`, the “cell viability (log2)” value [1] was 0.129 (inactive), the “cell viability (log2)” value [2] was -0.0033 (inactive) and the “cell viability (log2)” value [3] was 0.0042 (inactive). The “cell viability (log2)” value [4] was -0.0745 (inactive).

In the case of `CC(=O)O[C@@H]1c2c(ccc3ccc(=O)oc23)OC(C)(C)[C@@H]1OC(=O)CC(C)C`, the “cell viability (log2)” value [1] is reported as 0.0407 (inactive), the “cell viability (log2)” value [2] is reported as -0.0116 (inactive) and the “cell viability (log2)” value [3] is reported as 0.121 (inactive). The “cell viability (log2)” value [4] was 0.0173 (inactive).

In the case of `CC(=O)OC(CC(=O)[O-])C[N+](C)(C)C` (stereo unspecified), the “cell viability (log2)” value [1] is reported as 0.00442 (inactive), the “cell viability (log2)” value [2] is reported as 0.0665 (inactive) and the “cell viability (log2)” value [3] is reported as 0.0316 (inactive). For the same compound, the “cell viability (log2)” value [4] was -0.00031 (inactive).
